About 83,000 compounds went through this panel and 20% of them were active in at least one assay; those are over-represented in the sample as a whole.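 For each line, cells grew in 96-well plates with the test compound present at a single concentration for 48 hours.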 Unmarked numbers belong to inactive results. The source made the active and inactive calls. Rule for the calls: active = growth percent below 10; inactive = the rest.
Tested on: HL-60(TB) leukemia
Test: NCI-60 one-dose screen, 48 h (100 = growth as untreated, 0 = no growth, -100 = all killed)
Settings: 10 µM unless noted

SMILES	growth
Oc1c(I)cc(I)cc1CNCc1ccccn1	20.2%
Cc1cc2c3ccc(C)[n+](C)c3ccc2n1C	-5.59% (active)
CC1CCC2C(C)(C)C3CC12CC1OC13C (stereo not given)	125%
CCC(O)CC(CC)CO (stereo not given)	94.2%
CCC(=O)Oc1ccc(/C=N/NC(N)=S)nc1	19.9%
CC(=O)Oc1cc(OC(C)=O)c2ccccc2c1OC(C)=O	23.3%
COC(=O)[C@]12CCC(C)(C)C[C@H]1[C@H]1/C(=N/OCCc3nn[nH]n3)C[C@@H]3[C@@]4(C)CC[C@H](OC(C)=O)C(C)(C)[C@@H]4CC[C@@]3(C)[C@]1(C)CC2	10.4%
O=c1[nH]c(-c2ccccc2)nc2sc3cc(O)ccc3c12	-33.5% (active)
COc1ccccc1S(=O)(=O)Nc1ccc2c3c(cc(-c4ccoc4)nc13)C(=O)N2C	8.91% (active)
Cc1ccccc1C(c1ccccc1)c1ccccc1C	88.4%
CCCCC/C(C)=N\NC(N)=S	96.5%
CCCCC[C@H]1CC=C2C(=O)C(Cl)=C[C@@H]2CC=CCCCC(=O)O[C@@H](CCCCC)CC=C2C(=O)C(Cl)=C[C@@H]2CC=CCCCC(=O)O[C@@H](CCCCC)CC=C2C(=O)C(Cl)=C[C@@H]2CC=CCCCC(=O)O1	8.31% [8 µM] (active)
COc1cc(/C=N/n2c(CN3CCOCC3)nc3ccccc3c2=O)cc(OC)c1OC	98.1%
COc1ccc(/C=N/C2=C(C#N)C(c3ccc(OC)cc3)c3ccc4ccccc4c3O2)cc1 (stereo not given)	63.4%
CC/C(=C(\CC)c1ccc(OCCN(CC)CC)cc1)c1ccc(OCCN(CC)CC)cc1	-3.52% (active)
S=c1[nH]nc(-c2cc3ccc2CCc2ccc(cc2)CC3)n1C1CC1	106%
CCCCCCCCCCCC(=O)OC(C)C(=O)Nc1ccccc1 (stereo not given)	91.7%
O=C(Nc1cccc(C(F)(F)F)c1)Nc1ccc(OCc2nnc(-c3ccc(Cl)cc3)o2)c(F)c1	92.5%
N#Cc1c(-c2ccc(Cl)cc2)nc2c(c(-c3ccccc3)nn2-c2ccccc2)c1-c1ccc(O)cc1	32.8%
C=CCCCCCCCCC(=O)OC(C)C	117%

SMILES	growth
O=Cc1ccc(O)c(O)c1	88%
Cc1cc(N)cc(C)c1-c1c(Br)cc(N)cc1Br	10.4%
C[C@@H]1CC[C@H]2[C@@H](C)C(O)O[C@@H]3O[C@]4(C)CC[C@@H]1[C@]32OO4 (stereo not given in full)	-24.4% (active)
C=C1C(=O)O[C@H]2[C@H]1CC/C(COC(=O)NCc1ccc(Cn3c(=O)sn(-c4ccc(Cl)cc4)c3=O)cc1)=C\CC[C@@]1(C)O[C@@H]21	-11.4% (active)
Cc1nc(NC(=O)COc2cccc(/C=C3\COc4ccccc4C3=O)c2)sc1C	-61.4% (active)
COc1ccc(N2CCN(S(=O)(=O)c3oc(-c4ccccc4)nc3C#N)CC2)cc1	50.5%
C[N+]1=C(/C=C/c2ccc(I)cc2)C(C)(C)c2ccccc21	39.4%
COc1ccc(/C=C2\CN(C(=O)CCN3CCC(=NO)CC3)C/C(=C\c3ccc(OC)cc3)C2=O)cc1	-14.4% (active)
NCCNc1nc(-c2ccccc2)nc2nc(-c3ccccc3)oc12	97.9%
COc1ccc2c(c1)OC1=C(C(=O)OC1)C2c1cc(OC)c2c(c1)OCO2 (stereo not given)	-13% (active)
COc1ccccc1N1C(=O)/C(=C/C2=Cc3ccccc3OC2)SC1=S	92.9%
O=C1/C(=C/c2ccccc2)CCC/C1=C\c1ccccc1	97.8%
O=C(O)c1cc2ccccc2s1	112%
C=C(C)[C@@H]1CC[C@]2(C(=O)N3CCN(C)CC3)CC[C@]3(C)[C@H](CC[C@@H]4[C@@]5(C)CC[C@H](O)C(C)(C)[C@@H]5CC[C@]43C)[C@@H]12	-52.6% (active)
CSc1cccc(NC(=O)Nc2nc3c(C)cccc3s2)c1	85.8%
O=C(N/N=C/c1ccccc1O)c1ccccc1Nc1ccnc(C(F)(F)F)c1	7.92% (active)
Cc1cc(O)cc2c1[C@H]1CC[C@]3(C)[C@@H](O)CC[C@H]3[C@@H]1C=C2	70.6%
Cc1nc2sc(C(=O)Nc3cccc4ncccc34)c(N)c2cc1C(C)O (stereo not given)	33%
O=[N+]([O-])c1ccccc1NC1c2ccccc2Oc2ccccc21	-14.4% (active)
Nc1c(C(=O)Nc2ccccn2)sc2nc3c(cc12)CCCC3	5.35% (active)
